Test results from PubChem BioAssay AID2462 (Broad Institute, 2010).
Out of some 330,000 compounds screened, about 220 (0.067%) were called active.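 Rule for the calls: active = over half of replicate activation scores above 10%, or exactly half above 10 with the replicate mean above 10; inconclusive = replicate mean below 10 yet half the replicates above 10; inactive = over half of replicates below 10.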 Shown is part of a subset that was picked to be rich in actives.

assay: inducers of caspase signal in A1-primed MEFs – cell-based, luminescence, HTS, A1 inhibitor project, primary screen (AID 2462); conditions: MEF A1-2A-BIM cells, Caspase-Glo 3/7 luminescence, 3 h; hits give high values; percent of clofoctol response, vehicle zero; concentration not given here

Row | Structure (SMILES) | caspase activation
1 | O=C(O)c1cc2ccccc2c(=O)s1 | 1.64% (inactive)
2 | CSCC[C@H](NC(=O)NCCc1ccc(F)cc1)C(=O)O | 0.319% (inactive)
3 | CN1CCN(CC(=O)C23CC4CC(CC(C4)C2)C3)CC1 | -0.618% (inactive)
4 | COc1ccccc1CNC(=O)CCCNS(=O)(=O)c1cccc2nsnc12 | 0.433% (inactive)
5 | CCC(C)NC(=O)N[C@@H](CCSC)C(=O)O (some centres undefined) | 0.604% (inactive)
6 | O=c1cc(CN2CCN(c3cccc(Cl)c3)CC2)c2cc3c(cc2o1)CCCC3 | 0.443% (inactive)
7 | CCOC(=O)c1sc(N)c(C#N)c1COC(=O)C1=COCCO1 | 0.458% (inactive)
8 | COc1cc2c(cc1NC(=O)CN1CCN(S(=O)(=O)c3ccc(F)cc3)CC1)oc1ccccc12 | -0.105% (inactive)
9 | COc1ccc(C2CC(=O)C=C(NCC3CCCO3)C2)cc1 (centres undefined) | 1.09% (inactive)
10 | COc1cccc(NC(=O)CN(C)C(C)C(=O)Nc2ccc(C#N)cc2)c1 (centres undefined) | 0.554% (inactive)
11 | COC(=O)Nc1ncc(CN2CCCCC2)s1 | 0.0297% (inactive)
12 | COc1ccc(-c2cnc(SCCNC(=O)c3ccc4c(c3)OCO4)[nH]2)cc1 | 1.35% (inactive)
13 | O=C(NCCc1ccco1)C(=O)NCCC1CCCCN1S(=O)(=O)c1ccccc1 (centres undefined) | 0.605% (inactive)
14 | CCOC(=O)C(NC(=O)CC(C)C)(Nc1sc2c(c1C(N)=O)CCCC2)C(F)(F)F (centres undefined) | 0.722% (inactive)
15 | CCCc1cc(C(=O)Nc2ccc(Cl)cn2)cs1 | -8.84% (inactive)
16 | O=C(NCc1ccco1)c1ccc([N+](=O)[O-])cc1Cl | 1.19% (inactive)
17 | O=C(NCc1ccccc1)C1=C[C@@H](C2CCCCC2)C[C@@H](OCc2ccc(CO)cc2)O1 | 1.39% (inactive)
18 | Cc1cc(=O)[nH]c(S)c1C#N | 0.51% (inactive)
19 | Cc1ccc(-c2nnc(CN3CCN(C)CC3)o2)cc1 | 0.0366% (inactive)
20 | COCCCNC(=O)C1CCN(c2ccc(N3CCOCC3)nn2)CC1 | 0.283% (inactive)
21 | CCOC(=O)/C(=N\Nc1ccccc1[N+](=O)[O-])c1csc(Nc2ccccc2)n1 | -0.494% (inactive)
22 | O=C(NC1CCCCC1)C1CCC(CNS(=O)(=O)c2ccccc2)CC1 (centres undefined) | 0.134% (inactive)
23 | Cc1ccc(-n2ncc3c2CC(C)(C)CC3NC(=O)CCc2cnn(C)c2)cc1 (centres undefined) | 0.222% (inactive)

Row | Structure (SMILES) | caspase activation
24 | Cc1cccc(NS(=O)(=O)c2ccc(C)c(C(=O)NCC(c3ccccc3)N(C)C)c2)c1 (centres undefined) | 1.2% (inactive)
25 | CCCCc1ccc(NC(=S)N2CCCC(CO)C2)cc1 (centres undefined) | -0.669% (inactive)
26 | O=C(NCc1ccccc1)C1CCCN(c2nc3ccsc3c(=O)s2)C1 (centres undefined) | -0.382% (inactive)
27 | C/C(=C/C(=O)N1CCN(C)CC1)C(=O)O | 0.653% (inactive)
28 | Cc1ccc2oc(C(=O)N3CCN(C)C[C@@H]3C(C)C)c(C)c2c1 | -0.346% (inactive)
29 | Cc1ccc(S(=O)(=O)c2c[nH]c3ccc(C)cc3c2=O)cc1 | -2.55% (inactive)
30 | O=C1c2ccccc2NC(c2ccccn2)N1NS(=O)(=O)c1ccccc1 (centres undefined) | 1.93% (inactive)
31 | O=C(Cn1ccc2cc(S(=O)(=O)N3CCCC3)ccc21)NCc1ccccc1 | -0.143% (inactive)
32 | Cn1c(CCCOc2ccc(Cl)cc2Cl)n[nH]c1=S | -0.629% (inactive)
33 | O=C(Nc1ccc(Cl)c(Cl)c1)c1ccccc1NC(=O)C1CC=CCC1C(=O)O (centres undefined) | -2.01% (inactive)
34 | CC(C)(C)OC(=O)N[C@H](C(=O)OC(C)(C)C)c1ccc(Br)cc1 | -0.98% (inactive)
35 | Cn1c(C(=O)O)ccc1S(=O)(=O)N(Cc1ccccc1)Cc1ccccc1 | -0.442% (inactive)
36 | Cc1ccc(CNC(=O)C2CCCN2C(=O)NCc2ccccc2)cc1 (centres undefined) | 0.299% (inactive)
37 | Cc1ccc(/C=C/C(=O)OCC(=O)NCc2ccc(Cl)cc2)o1 | -0.527% (inactive)
38 | CCCCC(O)(CCCC)C(=O)NN(C(=O)CCl)c1ccccc1 | 0.273% (inactive)
39 | COc1cccc(NC(=O)CN(C)C(=O)/C=C/c2cc(OC)ccc2OC)c1 | -0.126% (inactive)
40 | Cc1cc(NC(=O)CN2C(=O)NC(C)(CCc3ccccc3)C2=O)no1 (centres undefined) | -0.914% (inactive)
41 | CCn1ncc(CNC(=O)C2(C)CC2(Br)Br)c1C (centres undefined) | -0.282% (inactive)
42 | O=C(NCCN1CCN(C(=O)c2cccc([N+](=O)[O-])c2)CC1)C(=O)NCc1ccc(Cl)cc1 | -0.117% (inactive)
43 | Cc1ccc(-n2[nH]c(C)c(/C=N/NC(=O)c3cccc([N+](=O)[O-])c3)c2=O)cc1C | -4.49% (inactive)
44 | COc1ccc(-c2n[nH]c3c2CN(C(=O)c2ccc(F)cc2)CC3)cc1 | 1.44% (inactive)
45 | CCOC(=O)c1c(-c2cccc(N)c2)cn2ccccc12 | 0.104% (inactive)
46 | Cc1cc(C(C)(C)C)cc(S(=O)(=O)Nc2ccc(C(=O)O)cc2)c1C | -0.667% (inactive)

Row | Structure (SMILES) | caspase activation
47 | COc1cc2c(cc1NC(=O)COC(=O)/C=C/c1ccccc1)oc1ccccc12 | 8.52% (active)
48 | Cc1ccc2cc3cc(C(=O)N4CCCCCC4)oc3nc2c1 | 0.083% (inactive)
49 | NC(=O)C1CCCN(CC(=O)N2CCN(c3ccccc3)CC2)C1 (centres undefined) | -0.0385% (inactive)
50 | Cc1c(Cl)cccc1NC(=O)CSc1ccc(-c2cccnc2)nn1 | 0.424% (inactive)
51 | COc1ccc(CCNC(=O)CN(C)S(=O)(=O)c2ccc3nc(C)sc3c2)cc1OC | -2.31% (inactive)
52 | O=c1c(-c2ccccc2Cl)c[nH]n1-c1ccccc1 | -1.88% (inactive)
53 | COC(=O)Cn1cc(/C=C/[N+](=O)[O-])c2ccccc21 | 1.03% (inactive)
54 | O=C(COc1ccc([N+](=O)[O-])cc1Cl)Nc1ccc2[nH]c(=O)[nH]c2c1 | -0.19% (inactive)
55 | CCCc1ccc(OCc2ccc(C(=O)N/N=C/c3cccc([N+](=O)[O-])c3)o2)c(OC)c1 | 16.1% (active)
56 | CCOC(=O)C1=C(CN2CCc3ccccc32)NC(=O)NC1c1cc(C)ccc1C (centres undefined) | -0.324% (inactive)
57 | O=[N+]([O-])C(=c1ccc2c(c1)N1C3=C(CCCC3)CC3CCCCC31N=2)[N+](=O)[O-] (centres undefined) | 6.39% (active)
58 | Cc1ccc(-n2ncc3c2CC(C)(C)CC3NC(=O)Cc2c(C)noc2C)cc1 (centres undefined) | 1.06% (inactive)
59 | Cc1ccc(CNC(=O)CCS(=O)(=O)c2ccc3c(c2)CC(C)N3C(=O)C2CC2)o1 (centres undefined) | 3.53% (inactive)
60 | O=C1CC(Cc2ccccc2)C(=O)N1c1ccc(Cl)cn1 (centres undefined) | -0.386% (inactive)
61 | O=C(C1CCCO1)N1CCN(C(=S)NC2CC2)CC1 (centres undefined) | -0.789% (inactive)
62 | CCC1C(=O)NCCN1C(=O)c1ccc2nc(Cc3ccc(OC)cc3)oc2c1 (centres undefined) | -0.419% (inactive)
63 | CN(c1ccc2nc3ccccc3c(=O)n2n1)C1CCCCC1 | 0.636% (inactive)
64 | Nc1ccccc1SC(C[N+](=O)[O-])c1ccccc1 (centres undefined) | 9.45% (active)
65 | COc1ccc(CNC(=O)CN2CCC(n3nnc4cc(F)ccc43)CC2)cc1 | -0.421% (inactive)
66 | Cc1cc(-n2cnc(-c3cn(C)nc3C)n2)no1 | 0.762% (inactive)
67 | Cc1cc(C)nc(NNC2=CC(=O)CC(C)(C)C2)n1 | -0.196% (inactive)
68 | Cc1cccc(OCCNC(=S)NC(=O)c2cccnc2)c1 | 0.352% (inactive)
69 | Cc1[nH]n(-c2ccccc2)c(=O)c1CCOC(=O)c1ccc(C(F)(F)F)cc1 | 0.514% (inactive)

Row | Structure (SMILES) | caspase activation
70 | Cc1ccccc1N1CCN(C2CCCN(C(=O)c3ocnc3C)C2)CC1 (centres undefined) | 0.888% (inactive)
71 | C#CCOCCOCCOCCNc1nc(N2CCN(C(=O)C([C@@H](C)O)n3cc([C@@H](N)CCCCN)nn3)CC2)nc(N2CCN(C(=O)[C@H](CCCCN)n3cc(CN)nn3)CC2)n1 (some centres undefined) | 0.837% (inactive)
72 | CCOC(=O)CSc1nc(C)cc2c1C(=O)OC2 | 0.711% (inactive)
73 | Cc1cccc(N2CC(C(=O)Nc3ccccc3N3CCCC3)CC2=O)c1C (centres undefined) | -0.198% (inactive)
74 | O=C(O)c1cccnc1Sc1ncnc2sc3c(c12)CCC3 | -0.234% (inactive)
75 | CCOC(=O)CSC1=N/C(=C/c2ccc(-n3cncn3)cc2)C(=O)N1C(C)=O | 8.99% (active)
76 | O=C(CCc1n[nH]c(=O)[nH]c1=O)N/N=C/c1ccc(Br)o1 | -0.493% (inactive)
77 | CC(C)(C)N(Cc1ccccc1)C(=O)COC(=O)CCc1c[nH]c2ccccc12 | -1% (inactive)
78 | COc1ccc(NC(=O)/C(Cl)=C(/Cl)S(=O)Cc2ccc(C)cc2)cn1 (centres undefined) | 7.8% (active)
79 | CCOCCn1[nH]c2ccccc2c1=O | -0.169% (inactive)
80 | Cc1ccc(-n2c(SCC(=O)Nc3ncc(Cl)cc3Cl)nc3ccccc32)cc1 | 0.221% (inactive)
81 | Cc1cc(NC(=O)CSc2nnc(-c3ccco3)n2N)no1 | -0.817% (inactive)
82 | CC(=O)Nc1cccc(NC(=O)c2ccc3c(c2)CCN3S(C)(=O)=O)c1 | 0.604% (inactive)
83 | CNc1[nH]ncc1[N+](=O)[O-] | -0.643% (inactive)
84 | O=C1CCC(C(=O)N2CCC(O)(c3ccccc3)CC2)CN1CCc1ccccc1 (centres undefined) | 0.199% (inactive)
85 | CCOC(=O)CC1COCCN1C(=O)c1cc(COc2ccc(F)c(F)c2)on1 (centres undefined) | -0.113% (inactive)
86 | CCC1=NN(C(=O)Cc2ccc([N+](=O)[O-])cc2)C(O)(c2ccc(Br)cc2)C1 (centres undefined) | 1.08% (inactive)
87 | CSc1nnnn1-c1c(C)cc(C)cc1C | -0.157% (inactive)
88 | Cc1cc(C)n(S(=O)(=O)c2cccc([N+](=O)[O-])c2)n1 | 0.962% (inactive)
89 | Nc1nc(Br)c2ccccc2c1-c1ccc(F)cc1 | -0.0976% (inactive)
